A number with no mark means an inactive call. How the calls were made is not given here. Positions of bridges follow the written chain, without caps; N, C: chain ends. Non-standard residues stand in square brackets, D forms with d. Residues, ends and D or L forms follow the SMILES beside them. ξ: configuration not given here. *: point of attachment. ξDab(CH2SO3H) = NC(CCNCS(=O)(=O)O)C(=O)O; Heptanoyl(6-Me) = CC(C)CCCCC(=O)*; Dab = NCC[CH](N)C(=O)O
system: Aerobactin synthetase IucA (Klebsiella pneumoniae hvKP1); experiment: IucA enzyme inhibition, primary screen, biochemical, Spectrum library (AID 1346200); conditions: malachite green pyrophosphate, A620, at 8 µM, stronger effect = lower value;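 further: 100% = wells without compound and 0% = wells lacking enzyme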

| SMILES | activity remaining [%] |
| --- | --- |
| Cc1ccc2c(Cl)cc(Cl)c(O)c2n1 | 85.6 |
| CC1(C)CCC[C@@]2(C)C1[C@@H](O)C[C@]1(C)C2CC[C@@H]2[C@@]3(C)CC[C@H](C(C)(C)O)[C@@H]3CC[C@@]21C (stereo partly specified) | 99.1 |
| NC[C@H]1O[C@H](O[C@H]2C(O[C@@H]3O[C@H](CO)[C@@H](O)[C@H]3O)[C@@H](O)[C@H](N)C[C@@H]2N)[C@H](N)[C@@H](O)[C@@H]1O (stereo partly specified) | 123 |
| CC(=O)O[C@H]1C[C@@H](OC(C)=O)C(C)(C)C2CC(=O)[C@]3(C)C(CC[C@@]4(C)[C@H](C(=O)O)OC(=O)C5OC543)[C@]21C (stereo partly specified) | 122 |
| CN[C@@H]1[C@@H](O[C@H]2O[C@H](CO)[C@@H](N)[C@H](O)[C@H]2O)O[C@H]2C[C@@H](N)[C@H](O[C@H]3[C@H](O)[C@@H](O)[C@H](N)C[C@@H]3N)O[C@@H]2[C@@H]1O | 124 |
| O=C(O)CCCCC1CCSS1 (stereo unspecified) | 103 |
| CC(=O)Nc1ccc(S(=O)(=O)Nc2ccc([N+](=O)[O-])cc2)cc1 | 111 |
| Cn1nnnc1SCC1=C(C(=O)O)N2C(=O)C(NC(=O)C(O)c3ccccc3)C2SC1 (stereo unspecified) | 121 |
| COc1ccc2c(c1)OCC(Cc1ccc(OC)c(OC)c1)C2=O (stereo unspecified) | 95.4 |
| Cn1c(=O)[nH]c2nc[nH]c2c1=O | 79.5 |
| C[C@@H]1CC2C3CCC4=CC(=O)C=C[C@]4(C)[C@@]3(F)[C@@H](O)C[C@]2(C)[C@@]1(O)C(=O)CO (stereo partly specified) | 119 |
| CC1(C)S[C@@H]2[C@H](NC(=O)[C@H](C(=O)O)c3cccs3)C(=O)N2[C@H]1C(=O)O | 102 |
| C1CCC(C(CC2CCCCN2)C2CCCCC2)CC1 (stereo unspecified) | 103 |
| CCC(C)C1NC(=O)C(CCNCS(=O)(=O)O)NC(=O)C(NC(=O)C(CCNCS(=O)(=O)O)NC(=O)C(NC(=O)C(CCNCS(=O)(=O)O)NC(=O)CCCCC(C)C)C(C)O)CCNC(=O)C(C(C)O)NC(=O)C(CCNCS(=O)(=O)O)NC(=O)C(CCNCS(=O)(=O)O)NC(=O)C(C(C)CC)NC1=O (stereo unspecified) ({Heptanoyl(6-Me)}-[ξDab(CH2SO3H)]T[ξDab(CH2SO3H)][Dab][ξDab(CH2SO3H)]II[ξDab(CH2SO3H)][ξDab(CH2SO3H)]T; lactam 4-C; configuration not given here) | 120 |
| CC(=O)O[C@H]1CCC2(C)C3=C(CCC2C1(C)C)[C@]1(C)CCC(C(C)CCC=C(C)C)[C@@]1(C)CC3 (stereo partly specified) | 111 |
| CC1CCC(NC(=O)N(CCCl)N=O)CC1 (stereo unspecified) | 106 |

| SMILES | activity remaining [%] |
| --- | --- |
| CCn1cc(C(=O)O)c(=O)c2cc(F)c(N3CCN(C)CC3)cc21 | 109 |
| CC(=O)O[C@@H]1CC2C(C)(C)C(=O)[C@@H]3O[C@@H]3[C@]2(C)C2CC[C@]3(C)C(=CC(=O)O[C@H]3c3ccoc3)[C@@]21C (stereo partly specified) | 99.4 |
| C[C@@H]1CC2C3C[C@H](F)C4=CC(=O)C=C[C@]4(C)[C@@]3(F)[C@@H](O)C[C@]2(C)[C@@]1(O)C(=O)COC(=O)C(C)(C)C (stereo partly specified) | 98.9 |
| C[C@H]1CC2C([C@@H](O)C[C@@]3(C)C2CC[C@]3(O)C(=O)COC(=O)CCC(=O)O)[C@@]2(C)C=CC(=O)C=C12 (stereo partly specified) | 91.3 |
| C[C@]12CCC(=O)C=C1CCC1C2[C@@H](O)C[C@@]2(C)C1CC[C@]2(O)C(=O)COC(=O)CCC(=O)O (stereo partly specified) | 123 |
| CC(N)C12CC3CC(CC(C3)C1)C2 (stereo unspecified) | 115 |
| S=c1ccss1 | 84.5 |
| CC1(C)OC(=O)NC1=O | 115 |
| C[C@@H]1CC[C@@]23CCC4(C)[C@@](C=CC5[C@@]6(C)CCC(=O)C(C)(C)C6CC[C@]54C)(OC2=O)C3[C@H]1C (stereo partly specified) | 112 |
| O=C(/C=C/c1ccccc1)c1ccc(O)cc1O | 96.4 |
| Cc1nnc(NS(=O)(=O)c2ccc(N)cc2)s1 | 113 |
| CCCCCCCC/C=C/CCCCCCCCOP(=O)([O-])OCC[N+](C)(C)C | 96.1 |
| N=c1ccn2c(n1)O[C@@H]1[C@@H](O)[C@H](CO)O[C@@H]12 | 97.5 |
| CC(C)[C@H](N)C(=O)OCCOCn1cnc2c(=O)[nH]c(N)nc21 | 122 |
| Nc1ccccc1C(=O)CC(N)C(=O)O (stereo unspecified) | 118 |

Source: PubChem BioAssay
